High-throughput results: PubChem, several laboratories
MPTP block: mitochondrial permeability transition pore inhibitors, primary screen, biochemical, isolated mouse mitochondria, absorbance. hit rate 1.4% among 360,000. inhibition, % at 10 µM. AID 602449, 2012. Ca2+ swelling absorbance, 30 min;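 active = inhibition of 50% or more, scaled per plate between neutral and stimulator controls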;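 also: 0% = DMSO wells given calcium and 100% = 1 mM EGTA wells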
TMEM16A act: TMEM16A chloride channel activators or potentiators, primary screen, cell-based, HTS; HEK293 TMEM16A/YFP-H148Q/I152L, iodide quench fluorescence; hits give low values; B-score at 10 µM; hit rate 0.3% among 340,000;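 active = fluorescence-ratio B-score plate-corrected deviation score at least 3 library SD below zero, with starting fluorescence score within 5 deviations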;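 also: channel opened by trigger with iodide after compound preincubation; score built on the fluorescence ratio of max minus min over baseline; more negative score means more quench and so TMEM16A activation or potentiation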
NR3A LBD binder: binders of NR3A ligand-binding domain, primary screen, biophysical, differential scanning fluorimetry, uHTS; Tm shift relative to glycine control, % at 25 µM; AID 1259313, 2017; NR3A LBD differential scanning fluorimetry, Tm shift; 0% = protein alone, 100% = glycine-bound protein; hit rate 2.5% among 340,000;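 active = melting temperature shift of at least 10% of the positive control shift, at one fixed dose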
TMEM16A inh: TMEM16A chloride channel inhibitors, primary screen, cell-based, HTS. Anoctamin-1 (Mus musculus), Q8BHY3. HEK293 TMEM16A/YFP iodide influx fluorescence, ionomycin. normalized B-score (activity score, 25-100; higher = stronger inhibition) at 10 µM. hit rate 1.2% among 310,000. AID 588511, 2011;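 active = ratio plate-corrected score three or more library SD toward inhibition, starting fluorescence score within five deviations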;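 also: score derived from kinetic fluorescence span divided by baseline fluorescence per well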
CRFBP-R2 block: antagonists of CRF-BP/CRF-R2 complex, primary screen, cell-based, HEK293, calcium dye fluorescence, uHTS; CRF-induced calcium fluorescence; inhibition, % at 11.8 µM; hit rate 0.59% among 350,000; AID 588475, 2011;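 active = inhibition of the ligand-induced calcium signal above about 50% at the single tested concentration, limit read from the data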
CRFR2-BP ag: agonists of CRF-BP/CRF-R2 complex, primary screen, cell-based, HEK293, calcium dye fluorescence, uHTS; CRF-binding protein / CRF receptor 2 complex (human); calcium dye fluorescence (FLIPR); percent of saturating CRF peptide response; hit rate 0.46% among 350,000; activation, % at 13.2 µM;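 active = activation of at least 50%, plus an integration ratio under a set limit after plate pattern correction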;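 also: plate controls were neutral control wells without compound for no effect and CRF at EC100 for full effect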
MPTP counter: fluorescence retest of MPTP screen hits in isolated mitochondria, single concentration; membrane potential, Rhodamine 123 fluorescence; hit rate 78% among 5,000; AID 624504, 2012; shares compounds with MPTP block; inhibition, % at 10 µM; in the data active = inhibition above about 22%;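 also: 0% = DMSO vehicle and 100% = positive control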
MPTP abs DR: mitochondrial permeability transition pore inhibitors, dose response, biochemical, absorbance, uHTS hits | shares compounds with MPTP block | isolated mitochondria swelling | IC50, µM | hit rate 58% among 780; in the data active = IC50 below about 20 µM
MPTP cs DR: fluorescent counter-screen in isolated mitochondria, dose response, counter-screen for MPTP inhibitor project, biochemical, fluorescence, uHTS hits | isolated mitochondria counterscreen, fluorescence read-out | IC50, µM | shares compounds with MPTP block | hit rate 49% among 780; in the data active = IC50 below about 80 µM
* = called active by the depositor; i = inactive; · = not tested or not shown. The list is not random: actives were taken first. Their share in the collection is about 5.1%.

SMILES	MPTP block	TMEM16A act	NR3A LBD binder	TMEM16A inh	CRFBP-R2 block	CRFR2-BP ag	MPTP counter	others
C=CCOC(=O)C1=C(C)NC(SCC(=O)Nc2ccccc2)=C(C#N)C1c1ccco1 (stereo unspecified)	63.8*	i	3.3	i	16.5	2.6	67.8*
Cc1cc(C(=O)Nc2ccc(N3CCCC3)c(Cl)c2)ccc1[N+](=O)[O-]	80.2*	i	-24.9	i	2.2	-1.0	85.9*
Cc1[nH]c2ccccc2c1C(=O)CSc1nnc(C2CC2)o1	-0.1	i	1.2	·	3.8	-0.2	·
CCN(C(=O)COC(=O)CCOc1cc(C)ccc1C)c1c(N)n(Cc2ccccc2)c(=O)[nH]c1=O	-1.7	i	-1.5	·	-6.1	0.6	·
OC(c1ccc(Cl)cc1)c1ncc(-c2cccc(F)c2)[nH]1 (stereo unspecified)	0.3	·	·	·	·	·	·
Cc1cc(C)cc(N(CCC#N)C(=O)CSc2ncnc3sccc23)c1	-0.5	i	-1.4	·	-2.9	0.6	·
CCCNC(=O)c1cc(C2CCCN(C(=O)c3ccc4ccccc4c3)C2)on1 (stereo unspecified)	0.1	·	·	·	·	·	·
CCc1ccc(CCC(=O)Nc2ccc(Cl)cc2)o1	0.8	i	-11.5	i	3.0	-2.1	·
N#Cc1ccsc1NC(=O)c1ccc(Cl)c([N+](=O)[O-])c1	81.9*	i	4.3	i	72.1*	66.7*	71.2*
CC1Sc2ccc(S(=O)(=O)N3CCC(C(=O)Nc4cccc(Cl)c4)CC3)cc2NC1=O (stereo unspecified)	77.6*	i	4.6	25*	-8.3	4.1	84.6*
Cc1cccc(CSc2nnc(CCNC(=O)OC(C)(C)C)o2)c1	1.2	i	0.5	i	-5.7	-1.1	·
CCOC(=O)N1CCN(S(=O)(=O)c2ccc(C(=O)N(CCCN(C)C)c3nc4c(F)cc(F)cc4s3)cc2)CC1	51.2*	i	4.4	i	-2.5	-0.1	-9.2	MPTP abs DR=18.9*;MPTP cs DR=>80
NC(CCc1ccccc1)c1csc(NC(=O)Nc2ccccc2Oc2ccccc2)n1 (stereo unspecified)	6.0	·	·	·	·	·	·
Cc1cccc(N=C2NC(=O)S/C2=C\c2ccco2)c1	70.6*	i	-6.8	i	-26.2	4.4	54.2*
Cc1ccc2nc(N(CCN(C)C)C(=O)/C=C/c3cccs3)sc2c1	98.6*	i	-10.9	i	-64.1	4.4	-17.2	MPTP abs DR=7.53*;MPTP cs DR=>80
CCSc1nnc(NC(=O)Nc2cccc(C)c2)s1	82.4*	i	5.9	i	-0.5	6.4	83.7*
COc1ccc2ccccc2c1/C=N/NC(=O)c1nnn(-c2nonc2N)c1CN(C)C	0.2	i	0.1	i	-7.9	0.0	·
Cc1ccc(C(CNS(=O)(=O)c2ccc(Br)cc2)N2CCN(C)CC2)cc1 (stereo unspecified)	77.8*	i	0.3	i	-10.8	0.6	-16.1	MPTP abs DR=13.3*;MPTP cs DR=>80
CCn1nc(C)c(Br)c1C(=O)Sc1ccccc1Cl	3.0	i	2.0	i	-3.4	-0.1	·
CC1CCN(S(=O)(=O)c2ccc(NC(=O)Cn3nnc(-c4ccccc4)n3)cc2)CC1	53.7*	i	11.2*	i	5.0	7.9	56.4*
COc1ccc(Cl)cc1NC(=S)NCCSc1ccc(C)cc1	82.1*	i	25.4*	100*	9.0	9.1	81.1*
Cc1ccc(NC(=O)Nc2nnc(CSCCOc3ccc(Cl)cc3)s2)cc1	60.3*	i	0.9	i	-29.9	-0.2	0.3	MPTP abs DR=>100;MPTP cs DR=<2.5*
O=C(Nc1ccc(N2CCCC2)c(Cl)c1)c1ccc([N+](=O)[O-])cc1	76.4*	i	1.2	i	-14.1	-0.5	75.6*
COc1ccccc1C(=O)O/N=C(\N)c1ccc(Cl)cc1	-1.6	i	-14.7	i	15.5	-1.2	·
CCN(CC)CCOC(=O)c1ccc(NC(=S)NC(=O)/C=C/c2ccco2)cc1	·	·	·	i	·	·	·
SMILES	MPTP block	TMEM16A act	NR3A LBD binder	TMEM16A inh	CRFBP-R2 block	CRFR2-BP ag	MPTP counter	others
O=C1c2ccc(Br)cc2C(=O)N1c1ccc(Cc2ccncc2)cc1	102.5*	i	-0.4	·	4.8	1.7	92.2*
O=C(Nc1ccc([N+](=O)[O-])cc1)c1cc(Cl)sc1Cl	89.4*	i	-4.5	i	0.7	5.0	85.3*
CC(C)c1cccc(C(C)C)c1NC(=S)Nc1cccc(Cl)c1	88.2*	i	-1.1	i	15.7	-1.7	90.4*
O=C(CNS(=O)(=O)c1ccccc1)N1CCN(Cc2ccccc2)CC1	2.1	i	3.3	i	-2.5	0.8	·
Cc1ccc(-c2ccc(/C=N/NC(=O)Cc3nnc(N)s3)o2)cc1Cl	6.1	i	-5.6	i	-6.1	-4.1	·
FC(F)(F)Oc1ccc(NC(=S)Nc2ccccc2N2CCOCC2)cc1	89.8*	i	-6.8	i	-2.7	3.0	81.1*
COc1ccccc1OCc1ccc(C(=O)NCc2cccnc2)o1	-0.8	i	1.3	i	5.2	-1.0	·
CCCN(CC(=O)Nc1cccc(Br)c1)CC(=O)Nc1ccc(F)c(F)c1F	74.2*	i	22.4*	i	-27.7	13.9	74.7*
O=S1(=O)CC(N2CCCCC2)CN1Cc1cn(Cc2ccc(F)cc2)nn1 (stereo unspecified)	0.3	·	·	·	·	·	·
CC1CCCN(c2ccc(C(=O)Nc3ccc4c(c3)OCO4)cc2[N+](=O)[O-])C1 (stereo unspecified)	57.6*	i	-1.9	i	-3.8	-1.2	42.7*
O=C(Nc1ccc(Cl)cc1)OCCn1nnnc1C(c1ccccc1Cl)N1CCOCC1 (stereo unspecified)	72.4*	i	-4.6	i	12.5	-2.0	85.2*
O=C(Nc1ccc(Cl)cc1)Nc1cc([N+](=O)[O-])ccc1F	93.0*	i	3.3	i	-17.6	1.3	93.0*
CCc1cc2cc(C)cc(C)c2nc1SCC(=O)N1CCN(C(=O)c2ccco2)CC1	64.4*	i	-0.9	i	52.1*	4.5	30.1*
